Experimental data published in PubChem BioAssay.
For part of these data: Entries with a potency or affinity are not part of this list. The source made the active and inactive calls.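 Rule for the calls, unless noted: active = fitted half-maximal concentration within the tested range, moderate curve steepness, significant signal drop, and little compound fluorescence or bead-linkage interference; inactive = the rest.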

Assays:
[1] = target: Cell division control protein 42 homolog (Homo sapiens) (UniProt P60953); experiment: inhibition of fluorescent GTP binding to constitutively active Cdc42 – biochemical, multiplex bead flow cytometry, Bodipy-FL-GTP, dose response (AID 1333;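 active = fitted half-maximal concentration within the tested dose range, moderate curve steepness, a statistically real signal drop, and little compound fluorescence or tag-binding interference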)
[2] = target: Cell division control protein 42 homolog (Homo sapiens) (UniProt P60953); experiment: inhibition of fluorescent GTP binding to wildtype Cdc42 – biochemical, multiplex bead flow cytometry, Bodipy-FL-GTP, dose response (AID 1334); conditions: bead-based flow cytometry, Bodipy-FL-GTP binding to GST-Cdc42; at 100 µM (top of the series) unless noted
[3] = target: GTPase HRas (Homo sapiens) (UniProt P01112); experiment: Ras wt fluorescent GTP loading blockade – biochemical, wildtype, multiplex bead flow cytometry, dose response (AID 1335;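 active = fitted half-maximal concentration within 10 nM to 100 µM, steepness 0.5 to 2, significant signal drop, low assay interference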); conditions: bead-based flow cytometry, Bodipy-GTP binding to GST-Ras; at 100 µM (top of the series) unless noted
[4] = tested on: Ras-related protein Rab-7a (dog), GTP binding; experiment: blockers of fluorescent GTP binding to Rab7 – biochemical, wildtype, multiplex bead flow cytometry, dose response (AID 1336; call rule not given here)
[5] = target: Ras-related C3 botulinum toxin substrate 1 (Homo sapiens) (UniProt P63000); experiment: inhibition of wildtype Rac1 nucleotide loading – biochemical, multiplex bead flow cytometry, dose response (AID 1340;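 active = dose curve with midpoint inside tested range, moderate steepness, plateau gap beyond fit error, low compound glow and bead-link interference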); conditions: GST-Rac1 beads, Bodipy-FL-GTP binding; at 100 µM (top of the series) unless noted
[6] = target: GTPase HRas (Homo sapiens) (UniProt P01112); experiment: blockade of GTP loading onto mutant Ras – biochemical, activated mutant, multiplex bead flow cytometry, dose response (AID 1341;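 active = dose-response curve with midpoint inside the tested range, moderate steepness, significant amplitude and little compound fluorescence or bead-attachment interference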;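 note: GST-tagged constitutively activated Ras mutant immobilized on beads and multiplexed with other GTPases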)

GTPase HRas (Homo sapiens), sequence (P01112 whole entry, looked up): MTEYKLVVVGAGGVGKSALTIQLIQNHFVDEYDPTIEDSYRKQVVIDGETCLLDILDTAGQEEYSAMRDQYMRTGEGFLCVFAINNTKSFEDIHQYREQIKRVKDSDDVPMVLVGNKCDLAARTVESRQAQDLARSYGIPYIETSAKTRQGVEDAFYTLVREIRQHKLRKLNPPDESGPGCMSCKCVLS
Cell division control protein 42 homolog (Homo sapiens), sequence (P60953 whole entry, looked up): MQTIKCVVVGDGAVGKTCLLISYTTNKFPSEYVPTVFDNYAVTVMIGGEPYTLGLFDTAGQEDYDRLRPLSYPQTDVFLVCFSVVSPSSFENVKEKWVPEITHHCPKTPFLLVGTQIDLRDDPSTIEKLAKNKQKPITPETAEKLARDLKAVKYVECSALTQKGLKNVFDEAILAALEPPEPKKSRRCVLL

SMILES | outcome [1] | fluorescence, percent of control (lower = inhibition) [2] [%] | GTP binding, percent of control [3] [%] | outcome [4] | GTP binding signal, raw median fluorescence (lower = inhibition) (MCF (arbitrary fluorescence units)) [5] | outcome [6]
Cc1nc2sccn2c1-c1nc(-c2cc3ccccc3o2)cs1 | inactive | 50.9 | 57.4 | inactive | 155 | inactive
O=c1c2ccc([N+](=O)[O-])cc2ncn1Cc1ccccc1C(F)(F)F | inactive | 34.8 | 72.7 | inactive | 141 | inactive
COc1ccc(-c2csc(NC(=S)NC(=O)c3cccs3)n2)cc1OC | inactive | 36.6 | 78.1 | inactive | 176 | inactive
Cn1nc(C(=O)Nc2cccnc2)c2ccccc2c1=O | inactive | 49 | 111 | inactive | 135 | inactive
CCOc1ccc(NCc2ccccc2OCc2cccc(F)c2)cc1 | inactive | 69.4 | 68.1 | inactive | 0 | inactive
Cc1cccc(CSCc2ccc(C(=O)O)o2)c1 | inactive | 58.1 | 86.9 | inactive | 28.5 | inactive
COc1ccccc1NC(=O)CSc1ccc2nnc(-c3cccnc3)n2n1 | inactive | 36.4 | 49 | inactive | 114 | inactive
COc1cccc(C(=O)O)c1OCc1ccccc1Br | inactive | 57 | 201 | inactive | 53.6 | inactive
O=C(CCc1ccccn1)N1CCCC(CNS(=O)(=O)c2cccs2)C1 (stereo not given) | inactive | 36.9 | 82.7 | inactive | 279 | inactive
COc1ccc(C(=O)O)c(OCc2ccccc2Br)c1 | inactive | 59.6 | 171 | inactive | 56.1 | inactive
COc1ccc(CC(C)N2CCN(Cc3ccccc3)CC2)c(OC)c1 (stereo not given) | inactive | 38.1 | 85.3 | inactive | 272 | inactive
Cc1c(NS(=O)(=O)c2ccc3c(c2)Cc2ccccc2-3)c(=O)n(-c2ccccc2)n1C | inactive | 30.4 | 80 | inactive | 238 | inactive
COc1ccc(CC(=O)c2ccccc2C(=O)O)cc1 | inactive | 153 | 143 | inactive | 368 | inactive
Cc1ccccc1-n1c(SCc2c(C)noc2C)nnc1-c1cccnc1 | inactive | 104 | 179 | inactive | 195 | inactive
COCCNC(=S)Nc1cc(OC)c(OC)cc1C#N | inactive | 40.8 | 74.7 | inactive | 144 | inactive
